Data as given in the supplement of paper PMC10600219.
Structures can show the parent of a compound that is named as a salt. Whole data set: some 2,800 compounds, median “cell viability relative to vehicle” near 1.1, cut for the lowest 2% near 0.19. What follows is part of a selection rich in the lowest values, with near analogues and random picks from the rest.

System: NCI-H2228 parental
Experiment: cell viability relative to vehicle (fraction of vehicle); NCI-H2228 is an ALK-positive lung cancer line and DTP means drug-tolerant persister; higher = less growth inhibition
Settings: 100 nM; treatment time 6 days
In short: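 Parental NCI-H2228 cells and drug-tolerant persister cells (made with 1000 nM of a targeted drug for 13 days) were seeded in 384-well plates. The next day, the 3114-agent TargetMol anti-cancer compound library was added at 100 nM, with DMSO as vehicle. After 6 days, ATP was read with the CellTiter-Glo 3D Cell Viability Assay. Each value is cell viability relative to vehicle-treated cells.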

Structure (SMILES) | cell viability
FC(F)(F)c1ccccc1-c1nc(NCc2cccs2)c2ccccc2n1 | 1.04
CC(CCc1ccccn1)(CCc1ccccn1)C(=O)c1ccccc1 [JAK2 Inhibitor V] | 1.08
COc1cc2ncnc(Nc3ccc(Oc4ccccc4)cc3C)c2cc1OC | 0.96
CCc1ccc(-c2nc(CSCC(=O)NCCc3ccccc3)c(C)o2)cc1 | 1.1
COc1cc(N(C)C)cc(CN(C)CCc2ccc([N+](=O)[O-])cc2)c1O [CDC25 Phosphatase Inhibitor I] | 1.05
O=C(O[C@@H]1Cc2c(O)cc(O)cc2O[C@H]1c1cc(O)c(O)c(O)c1)c1cc(O)c(O)c(O)c1 [(-)-Gallocatechin gallate] | 1.07
O=C1NCCSc2c1sc1ccc(O)cc21 | 1.05
Cc1csc(-c2nnc(Nc3ccc(Oc4ncccc4-c4ccnc(N)n4)cc3)c3ccccc23)c1 | 0.143
C[C@@H]1CCCCCCCCCCCCC(=O)C1 [Muscone] | 1.13
COC[C@H](NC(=O)c1cnc(C)s1)C(=O)N[C@@H](COC)C(=O)N[C@@H](Cc1ccccc1)C(=O)[C@@]1(C)CO1 [Oprozomib] | 0.176
CC(=O)NC(Cc1ccccc1)C(=O)O (stereo not drawn) [Afalanine] | 1.04
CC(NC(=O)C(Cc1ccccc1)NC(=O)OCc1ccccc1)C(=O)CF (stereo not drawn) | 1.1
Cn1c(=O)c(Oc2ccc(F)cc2F)cc2cnc(NC(CCO)CCO)nc21 [Pamapimod] | 1.05
C[C@@H]1CC[C@@]2(NC1)O[C@H]1C[C@H]3[C@@H]4CC=C5C[C@@H](O[C@@H]6O[C@H](CO)[C@H](O)[C@H](O[C@@H]7O[C@H](CO)[C@@H](O)[C@H](O)[C@H]7O)[C@H]6O[C@@H]6O[C@@H](C)[C@H](O)[C@@H](O)[C@H]6O)CC[C@]5(C)[C@H]4CC[C@]3(C)[C@H]1[C@@H]2C [Solasonine] | 1.1
Cn1cc(-c2cc3c(N4CCN(c5ncc([C@@](C)(N)c6ccc(F)cc6)cn5)CC4)ncnn3c2)cn1 [Avapritinib] | 0.846
C[C@H](NC(=O)CNC(=O)c1cccc(Cl)c1)c1ccccc1 | 1.09
CCCC(C)NC(=O)c1ccc(Cl)c(Cl)c1 (stereo not drawn) | 1.06
CC(C)C[C@H](NC(=O)CNC(=O)c1cc(Cl)ccc1Cl)B1OC(=O)C(CC(=O)O)(CC(=O)O)O1 | 0.106
CC(C)C[C@H](NC(=O)CNC(=O)c1cc(Cl)ccc1Cl)B(O)O [Ixazomib] | 0.121
CCNC(=O)Nc1ccc(-c2nc(N3CCOC[C@@H]3C)c3c(n2)C(C)(C)S(=O)(=O)C3)cc1 | 0.547
CCn1nc(C2CCN(C(=O)CCO)CC2)nc1-c1cnc(N)c(-c2nnc(C(C)(C)C)o2)n1 | 1.04
COc1cc(OCc2cccc(-c3ccccc3)c2C)cc(OC)c1CN1CCCC[C@H]1C(=O)O [PD-1/PD-L1 inhibitor 1] | 1.09
Nc1n[nH]c2cc(-c3ccc(=O)n(Cc4cccc(Cl)c4)c3)ccc12 | 1
Cc1cc(-n2cccc2)c(S(C)(=O)=O)cc1C(=O)N=C(N)N [Eniporide] | 1.24
Nc1nccc(Oc2ccc3c(C(=O)Nc4cccc(C(F)(F)F)c4)cccc3c2)n1 | 1.15
C=C1CCC[C@]2(C)C[C@]3(O)OC(=O)C(C)=C3C[C@@H]12 [Atractylenolide III] | 1.1

Structure (SMILES) | cell viability
COc1nccnc1NS(=O)(=O)c1ccc(NC(=O)/C=C/c2ccc([N+](=O)[O-])s2)cc1 [Necrosulfonamide] | 1.13
O=C(COCC(=O)N1CCN(C(c2ccccc2)c2ccccc2)CC1)Nc1ccc(Cl)cc1C(=O)O [TM5275 sodium] | 0.996
NCCC(=O)O [beta-Alanine] | 1.24
CC(C)S(=O)(=O)c1ccc2nccc(Nc3ccc4scnc4c3)c2c1 | 1.08
Nc1nc(=O)c2c([nH]1)NC[C@H](CNc1ccc(C(=O)N[C@@H](CCC(=O)O)C(=O)O)cc1)N2C=O [Calcium Levofolinate] | 1.15
Nc1nc2[nH]cc(CCc3ccc(C(=O)N[C@@H](CCC(=O)O)C(=O)O)cc3)c2c(=O)[nH]1 [Pemetrexed Disodium Hydrate] | 0.187
Cc1ccc2nc(N)[nH]c(=O)c2c1Sc1ccncc1 [Nolatrexed] | 1.04
COc1c2c(cc3c1-c1c(cc4c(c1OC)OCO4)C[C@H](C)[C@H](C)C3)OCO2 [Schisandrin C] | 0.951
N#CC(=Cc1cc(Cl)cc(Cl)c1)c1cccnc1 | 1.14
CCN(CC)CCOc1ccc(Nc2nc(-c3ccccc3NC(=O)CCN3CCN(C)CC3)nc3ccccc23)cc1 | 1.15
CC(C)Oc1ccc(C(=O)N[C@H](CNC(=O)CN(C)C)Cc2ccc(-c3cn4cccc([C@H](C)O)c4n3)cc2)cc1Cl | 0.15
COc1ccc(-c2cc(=O)c3c(O)cc(O[C@@H]4O[C@H](CO[C@@H]5O[C@@H](C)[C@H](O)[C@@H](O)[C@H]5O)[C@@H](O)[C@H](O)[C@H]4O)cc3o2)cc1 [Linarin] | 1.02
NC(=O)c1[nH]cnc1N [4-Amino-5-imidazolecarboxamide] | 1.23
CCn1cc(-c2cccc(C(F)(F)F)c2)c2sc(C(=N)NC3CCS(=O)(=O)CC3)cc2c1=O | 1.1
CC(C)C[C@H](NC(=O)[C@H](CCc1ccccc1)NC(=O)CN1CCOCC1)C(=O)N[C@@H](Cc1ccccc1)C(=O)N[C@@H](CC(C)C)C(=O)[C@@]1(C)CO1 [Carfilzomib] | 0.0349
COc1ccc(C[C@H](NC(=O)[C@H](C)NC(=O)CN2CCOCC2)C(=O)N[C@@H](Cc2ccccc2)C(=O)C2(C)CO2)cc1 (stereo in doubt) | 0.878
CC(C)c1nc(CN(C)C(=O)N[C@@H](CCN2CCOCC2)C(=O)N[C@H](CC[C@H](Cc2ccccc2)NC(=O)OCc2cncs2)Cc2ccccc2)cs1 [Cobicistat] | 1.14
CC(=O)OC(CC(C)C1=C2C[C@H](O)C3[C@@]4(C)CCC(=O)C(C)(C)C4CC[C@]3(C)[C@@]2(C)CC1)C1OC1(C)C (stereo partly drawn) [Alisol B 23-acetate] | 0.99
CC(C)C[C@H](NC(=O)[C@H](Cc1ccccc1)NC(=O)c1cnccn1)B(O)O [Bortezomib] | 0.067
CC(C)C[C@H](NC(=O)[C@@H](O)[C@H](N)Cc1ccccc1)C(=O)O [Bestatin hydrochloride] | 1.16
CC(C)C[C@H](NC(=O)[C@@H](NC(=O)c1cccc(-c2ccccc2)n1)[C@@H](C)O)B(O)O [Delanzomib] | 0.096
CNC(=O)[C@H](Cc1ccccc1)NC(=O)[C@H](CC(C)C)[C@H](CSc1cccs1)C(=O)NO [Batimastat] | 1.08
CC(C)C[C@H](NC(=O)[C@@H](O)[C@H](N)Cc1ccccc1)C(=O)O [Ubenimex] | 1.08
CCCOc1ccc(/C=C2\SC(=O)NC2=O)cc1 | 1.11
CCn1c(=Cc2cccc[n+]2CC)sc(=C2Sc3ccccc3N2C)c1=O | 1.04
COc1ccc(/C=C/c2cc(O)cc(O[C@@H]3O[C@H](CO)[C@@H](O)[C@H](O)[C@H]3O)c2)cc1O [Rhaponiticin] | 1.11

Structure (SMILES) | cell viability
CC(C)=CCC[C@](C)(O[C@@H]1O[C@H](CO)[C@@H](O)[C@H](O)[C@H]1O)[C@H]1CC[C@]2(C)[C@@H]1[C@H](O)C[C@@H]1[C@@]3(C)CC[C@H](O)C(C)(C)[C@@H]3[C@@H](O)C[C@]12C [Ginsenoside F1] | 1.1
C=C1CC[C@@H]2[C@](C)(CO[C@@H]3O[C@H](CO)[C@@H](O)[C@H](O)[C@H]3O)CCC[C@@]2(C)[C@@H]1CCC1=CCOC1=O [Neoandrographolide] | 1.08
O=C1N[C@@H](Cc2c[nH]c3ccccc23)C(=O)N2CCC[C@@H]12 [Brevianamide F] | 1.05
Nc1nc(O)c2[nH]nnc2n1 [8-Azaguanine] | 0.571
CCc1cnn2c(NCc3ccc[n+]([O-])c3)cc(N3CCCC[C@H]3CCO)nc12 [Dinaciclib] | 0.118
COc1ccc(CNc2nc(N3CCC[C@H]3CO)ncc2C(=O)NCc2ncccn2)cc1Cl [Avanafil] | 0.966
O=C1C[C@@H](c2ccc(O)c(O)c2)Oc2cc(O)cc(O)c21 [Eriodictyol] | 1.04
COc1cccc(OCCCN)c1-c1cc(Nc2cnc(C#N)cn2)n[nH]1 [Prexasertib dihydrochloride] | 0.169
N#Cc1cnc(Nc2cc(NC[C@H]3CNCCO3)c(C(F)(F)F)cn2)cn1 | 1.07
Cc1cc(O)c(C(=O)CCC(C)C)c(=O)o1 [Pogostone] | 1.04
O=C(NCc1ccc(S(=O)(=O)c2cc(F)cc(F)c2)cc1)c1ccc2nccn2c1 | 0.117
Cc1ccc(S(=O)(=O)Cc2nc(-c3ccc(C(=O)NCc4cccnc4)cc3)oc2C)cc1 | 0.875
O=S(=O)(c1ccc(Cl)cc1)N1CCN(c2ccnc3cc(Cl)ccc23)CC1 | 1.08
CCCCCCCCCCCCCCOc1ccc(C(=O)O)o1 | 1.05
O=C(NCCN1CCOCC1)Nc1ccc(C(=O)/C=C/c2cccc(N3CCOCC3)n2)cc1 | 1.09
CC(=O)c1cnc2ccc(-c3cc(Cl)c(O)c(Cl)c3)nc2c1N[C@H]1CC[C@H](CN(C)C)CC1 | 0.657
O=C(NCCCNc1nc(Nc2cccc(CN3CCOCC3)c2)ncc1C1CC1)C1CCC1 | 0.937
Nc1ccn([C@@H]2O[C@H](CO)[C@@H](O)C2(F)F)c(=O)n1 [Gemcitabine] | 0.0956
CCCC(CCC)C(=O)Nc1ccn([C@@H]2O[C@H](CO)[C@@H](O)C2(F)F)c(=O)n1 | 1.12
C[C@H](NP(=O)(OC[C@H]1O[C@@H](n2ccc(N)nc2=O)C(F)(F)[C@@H]1O)Oc1ccccc1)C(=O)OCc1ccccc1 (stereo partly drawn) [Acelarin] | 0.135
Nc1ccn([C@@H]2CS[C@H](CO)O2)c(=O)n1 [Lamivudine] | 1.21
Nc1ccn([C@@H]2O[C@H](CO)[C@@H](O)C2(F)F)c(=O)n1 [Gemcitabine HCl] | 0.121
CC(=O)Nc1ccn([C@@H]2O[C@H](CO)[C@@H](O)[C@H]2O)c(=O)n1 [N4-Acetylcytidine] | 1.06
Nc1ccn([C@H]2C[C@H](O)[C@@H](CO)O2)c(=O)n1 [2'-Deoxycytidine monohydrate] | 1.07
Nc1ccn([C@@H]2O[C@H](CO)[C@@H](O)[C@@H]2O)c(=O)n1 [Cytarabine] | 0.12
Nc1ccn([C@@H]2O[C@H](CO)[C@@H](O)[C@H]2O)c(=O)n1 [Cytidine] | 0.915
